# Data published in PubChem BioAssay (Tox21).
# “And” between values parts separate entries of the source, which are not always exact repeats. Equal entries are not always repeated. Inconclusive results are not listed. Where a call stands in place of a potency, no number is given. Some structures have more than one record in an assay (separate samples or runs), and their calls can disagree. The source made the active and inactive calls. Unless noted, calls come from the whole dose curve; as a rule, active = well fitted curve in the direction sought with a large enough effect in the repeat runs; inconclusive = weak or mixed curves; inactive = no such curve, though single readings can be large; an effect the other way counts as inactive or inconclusive.
# Legend:
# [1] = molecular target: Estrogen receptor beta (Homo sapiens) (UniProt Q92731); experiment: qHTS assay to identify small molecule agonists of the estrogen receptor beta (ER-beta) signaling pathway (AID 1259377; active = well fitted activation curve with a large enough effect in the signal ratio in the repeat runs, not every such curve was filed as active; the % refers to the signal ratio)
# Sequence of Estrogen receptor beta (Homo sapiens) (Q92731 whole entry, looked up): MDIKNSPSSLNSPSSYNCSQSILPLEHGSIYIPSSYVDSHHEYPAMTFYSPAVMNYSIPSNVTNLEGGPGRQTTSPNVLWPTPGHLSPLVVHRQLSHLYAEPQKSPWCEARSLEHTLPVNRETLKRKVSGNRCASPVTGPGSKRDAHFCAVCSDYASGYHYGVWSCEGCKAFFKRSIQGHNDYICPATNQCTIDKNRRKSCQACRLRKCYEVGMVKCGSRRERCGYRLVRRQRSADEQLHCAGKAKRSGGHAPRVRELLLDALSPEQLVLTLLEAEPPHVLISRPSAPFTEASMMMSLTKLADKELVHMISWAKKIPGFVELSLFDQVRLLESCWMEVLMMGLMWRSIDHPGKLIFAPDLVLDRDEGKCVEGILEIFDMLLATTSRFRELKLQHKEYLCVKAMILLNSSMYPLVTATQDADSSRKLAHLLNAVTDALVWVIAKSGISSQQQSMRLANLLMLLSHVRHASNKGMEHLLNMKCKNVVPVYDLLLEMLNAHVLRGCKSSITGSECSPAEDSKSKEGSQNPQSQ
# In short: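 Reporter cells (HEK293T, ER-beta-UAS-bla) receive compounds or DMSO after a 6 hr pre-incubation. They then incubate 16 hr at 37C/5% CO2, and fluorescence from LiveBLAzer B/G substrate is measured after 2 hours at room temperature.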
# [2] = molecular target: Estrogen receptor beta (Homo sapiens) (UniProt Q92731); experiment: qHTS assay to identify small molecule antagonists of the estrogen receptor beta (ER-beta) signaling pathway (AID 1259378; active = well fitted inhibition curve with a large enough effect in the signal ratio in the repeat runs, not every such curve was filed as active; the % refers to the signal ratio; note: potency is the fitted concentration of half-maximal effect)
# In short: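 ER-beta-UAS-bla HEK293T (GripTite) cells in 2% charcoal-stripped FBS medium were preincubated 6 hr at 37C, dosed with compound, then stimulated with 1 nM E2 (final) for 16 hr; beta-lactamase reporter read by B/G FRET fluorescence after 2 hr substrate loading.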
# [3] = molecular target: Androgen receptor (Homo sapiens) (UniProt P10275); experiment: qHTS assay to identify small molecule agonists of the androgen receptor (AR) signaling pathway in the presence of an antagonist (AID 1259381; calls by dose curve; note: nearly all actives have a fitted effect of over 15% in size)
# Sequence of Androgen receptor (Homo sapiens) (P10275 whole entry, looked up): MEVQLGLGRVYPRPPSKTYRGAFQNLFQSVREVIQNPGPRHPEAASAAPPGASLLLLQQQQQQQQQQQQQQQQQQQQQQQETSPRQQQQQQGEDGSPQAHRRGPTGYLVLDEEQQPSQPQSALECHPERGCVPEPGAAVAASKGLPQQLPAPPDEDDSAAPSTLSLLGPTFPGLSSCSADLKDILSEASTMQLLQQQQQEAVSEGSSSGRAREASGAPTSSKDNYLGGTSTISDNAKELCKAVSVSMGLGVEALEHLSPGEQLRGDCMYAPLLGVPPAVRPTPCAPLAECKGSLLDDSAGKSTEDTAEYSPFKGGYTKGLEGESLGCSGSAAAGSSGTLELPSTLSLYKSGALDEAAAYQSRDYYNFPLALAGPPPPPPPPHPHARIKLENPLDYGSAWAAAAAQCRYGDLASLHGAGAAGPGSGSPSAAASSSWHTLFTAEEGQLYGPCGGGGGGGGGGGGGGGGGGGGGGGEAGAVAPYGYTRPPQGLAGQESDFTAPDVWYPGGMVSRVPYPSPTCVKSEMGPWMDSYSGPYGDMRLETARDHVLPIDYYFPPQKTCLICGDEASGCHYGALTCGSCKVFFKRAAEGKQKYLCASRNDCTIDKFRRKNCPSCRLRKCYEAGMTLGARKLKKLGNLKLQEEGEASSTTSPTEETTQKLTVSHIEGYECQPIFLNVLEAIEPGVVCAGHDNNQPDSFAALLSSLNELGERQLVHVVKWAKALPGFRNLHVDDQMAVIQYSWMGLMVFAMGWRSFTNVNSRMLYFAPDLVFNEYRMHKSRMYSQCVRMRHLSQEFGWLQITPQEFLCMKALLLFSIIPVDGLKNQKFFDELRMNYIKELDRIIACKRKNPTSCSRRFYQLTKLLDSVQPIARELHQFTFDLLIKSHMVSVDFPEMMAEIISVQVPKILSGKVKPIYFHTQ
# In short: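 Using human MDA-kb2 cells with an MMTV promoter–luciferase construct (AR and GR response elements), agonist activity is scored under 3.0uM nilutamide (final) co-treatment; 16hr incubation, 37C, luminescence readout via ONE-Glo.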
# [4] = qHTS assay to identify small molecule antagonists of the estrogen receptor beta (ER-beta) signaling pathway - cell viability counter screen (AID 1259382); note: nearly all actives have a fitted effect of over 55% in size; note: potency is the fitted concentration of half-maximal effect
# In short: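 Agonist-stimulated (1nM E2) ER-beta-UAS-bla HEK293T cells are incubated with library compounds for 16 hr at 37C. Cell viability is then assessed in the reporter-assay wells by adding CellTiter-Glo and reading luminescence after 30 min.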
# [5] = molecular target: Estrogen receptor (Homo sapiens) (UniProt P03372); experiment: qHTS assay to identify small molecule agonists of the estrogen receptor alpha (ER-alpha) signaling pathway in the presence of an antagonist (AID 1259383; calls by dose curve; note: top concentration of the series differs between compounds; nearly all actives have a fitted effect of over 15% in size)
# Sequence of Estrogen receptor (Homo sapiens) (P03372 whole entry, looked up): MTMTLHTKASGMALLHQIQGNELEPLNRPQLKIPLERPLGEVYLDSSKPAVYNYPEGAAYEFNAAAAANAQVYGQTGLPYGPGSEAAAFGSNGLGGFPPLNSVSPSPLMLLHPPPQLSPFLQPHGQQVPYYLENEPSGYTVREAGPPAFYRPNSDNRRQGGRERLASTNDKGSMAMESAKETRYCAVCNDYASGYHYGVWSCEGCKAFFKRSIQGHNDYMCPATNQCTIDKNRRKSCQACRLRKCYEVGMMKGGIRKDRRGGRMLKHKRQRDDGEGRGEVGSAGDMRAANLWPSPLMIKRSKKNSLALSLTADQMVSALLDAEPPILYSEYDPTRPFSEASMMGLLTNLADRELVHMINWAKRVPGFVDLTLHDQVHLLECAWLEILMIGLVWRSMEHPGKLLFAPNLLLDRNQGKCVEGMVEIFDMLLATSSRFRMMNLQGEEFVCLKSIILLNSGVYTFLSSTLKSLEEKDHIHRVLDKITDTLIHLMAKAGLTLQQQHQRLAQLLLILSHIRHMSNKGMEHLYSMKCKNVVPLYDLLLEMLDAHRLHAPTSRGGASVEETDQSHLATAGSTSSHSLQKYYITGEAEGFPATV
# In short: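 Using VM7Luc4E2 cells seeded 24hr before treatment, antagonist ICI-182,780 (10.0nM final) was added, followed by compounds at 15 concentrations. Plates incubated 22hr; ONE-Glo luminescence quantified reporter activity.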
# [6] = qHTS assay to identify small molecule agonists or antagonists of the thyroid stimulating hormone receptor (TSHR) signaling pathway - wild type cell line counter screen (AID 1259384; calls by dose curve)
# In short: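 Wild-type HEK293 cells were plated 18 h at 37 C/5% CO2, pin-dosed with compound plus Ro20-1724 medium, held 30 min at room temperature, then given cAMP-d2 and anti-cAMP-cryptate; fluorescence was read after 1 h. Fifteen concentrations, triplicate.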
# [7] = molecular target: Thyrotropin receptor (Homo sapiens) (UniProt P16473); experiment: qHTS assay to identify small molecule antagonists of the thyroid stimulating hormone receptor (TSHR) signaling pathway (AID 1259385; calls by dose curve; note: nearly all actives have a fitted effect of over 20% in size)
# Sequence of Thyrotropin receptor (Homo sapiens) (P16473 whole entry, looked up): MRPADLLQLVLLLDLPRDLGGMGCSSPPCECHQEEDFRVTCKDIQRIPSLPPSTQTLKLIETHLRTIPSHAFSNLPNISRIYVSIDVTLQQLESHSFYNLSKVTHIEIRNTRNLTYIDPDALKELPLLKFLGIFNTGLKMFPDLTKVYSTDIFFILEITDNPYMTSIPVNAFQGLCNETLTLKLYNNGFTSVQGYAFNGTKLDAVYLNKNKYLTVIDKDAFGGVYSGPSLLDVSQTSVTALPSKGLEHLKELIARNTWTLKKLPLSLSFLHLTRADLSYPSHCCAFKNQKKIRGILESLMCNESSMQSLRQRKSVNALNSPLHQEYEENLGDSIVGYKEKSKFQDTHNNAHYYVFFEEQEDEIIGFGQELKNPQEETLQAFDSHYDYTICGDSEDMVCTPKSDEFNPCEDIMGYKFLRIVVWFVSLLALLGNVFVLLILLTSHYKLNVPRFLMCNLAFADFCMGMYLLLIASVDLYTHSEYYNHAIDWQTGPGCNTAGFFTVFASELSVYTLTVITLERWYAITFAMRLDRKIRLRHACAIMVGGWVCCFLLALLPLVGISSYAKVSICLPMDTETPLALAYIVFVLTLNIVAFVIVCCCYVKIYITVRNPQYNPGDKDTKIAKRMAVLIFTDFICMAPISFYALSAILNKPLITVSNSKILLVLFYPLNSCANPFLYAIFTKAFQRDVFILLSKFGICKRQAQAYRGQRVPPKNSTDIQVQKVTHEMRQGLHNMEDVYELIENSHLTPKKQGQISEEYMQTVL
# In short: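 TSHR-HEK293 cells were plated and held 18 h at 37C/5% CO2, then given compound plus Ro20-1724 and stimulated with TSH at 1.5 ng/mL final. After 30 min at room temperature, cAMP was detected with cAMP-d2/anti-cAMP-cryptate (1 h) by fluorescence.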
# [8] = qHTS assay to identify small molecule agonists of the estrogen receptor alpha (ER-alpha) signaling pathway in the presence of an antagonist - cell viability counter screen (AID 1259386);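 note: cells exposed to compounds for 22 h at 37 °C before the viability read; nearly all actives have a fitted effect of over 30% in size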; note: potency is the fitted concentration of half-maximal effect
# In short: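 ICI-182,780 at 10.0nM final accompanies the compound titration (15 concentrations, 22hr, 37C) on VM7Luc4E2 cells. The CellTiter-Fluor fluorescence readout runs in the same wells as the luciferase assay.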
# [9] = molecular target: Progesterone receptor (Homo sapiens) (UniProt P06401); experiment: qHTS assay to identify small molecule agonists of the progesterone receptor (PR) signaling pathway (AID 1346784; calls by dose curve; note: nearly all actives have a fitted effect of over 30% in size)
# Sequence of Progesterone receptor (Homo sapiens) (P06401 whole entry, looked up): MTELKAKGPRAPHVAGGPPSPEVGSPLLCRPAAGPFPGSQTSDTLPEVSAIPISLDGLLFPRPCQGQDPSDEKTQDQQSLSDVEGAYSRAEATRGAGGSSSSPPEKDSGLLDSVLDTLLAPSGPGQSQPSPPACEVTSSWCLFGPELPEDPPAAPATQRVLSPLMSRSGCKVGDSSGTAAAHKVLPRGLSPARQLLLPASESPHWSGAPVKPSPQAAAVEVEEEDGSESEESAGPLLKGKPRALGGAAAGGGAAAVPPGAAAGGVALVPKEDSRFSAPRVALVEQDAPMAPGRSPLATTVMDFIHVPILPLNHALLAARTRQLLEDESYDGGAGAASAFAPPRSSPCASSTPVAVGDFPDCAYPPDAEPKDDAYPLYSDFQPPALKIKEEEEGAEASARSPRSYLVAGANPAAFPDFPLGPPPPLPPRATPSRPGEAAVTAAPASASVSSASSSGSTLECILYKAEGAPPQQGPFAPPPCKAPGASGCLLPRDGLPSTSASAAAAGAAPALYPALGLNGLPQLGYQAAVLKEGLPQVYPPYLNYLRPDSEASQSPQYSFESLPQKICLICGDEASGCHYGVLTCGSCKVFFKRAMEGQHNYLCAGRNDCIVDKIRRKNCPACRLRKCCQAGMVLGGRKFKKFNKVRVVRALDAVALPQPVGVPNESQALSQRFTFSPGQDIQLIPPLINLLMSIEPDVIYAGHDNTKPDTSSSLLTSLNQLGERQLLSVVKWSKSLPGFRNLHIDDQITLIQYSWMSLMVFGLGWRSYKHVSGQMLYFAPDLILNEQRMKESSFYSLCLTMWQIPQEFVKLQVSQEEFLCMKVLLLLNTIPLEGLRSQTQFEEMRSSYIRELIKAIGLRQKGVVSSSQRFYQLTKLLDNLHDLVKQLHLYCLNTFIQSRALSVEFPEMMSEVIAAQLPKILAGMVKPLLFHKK
# In short: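 Reporter assay, GripTite PR-UAS-bla HEK 293T cells: 16 hr exposure to DMSO-dissolved compounds at 37C, 5% CO2, in steroid-depleted (2% charcoal-stripped FBS) medium; beta-lactamase measured by FRET fluorescence.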
# [10] = molecular target: Progesterone receptor (Homo sapiens) (UniProt P06401); experiment: qHTS assay to identify small molecule antagonists of the progesterone receptor (PR) signaling pathway (AID 1346795; active = well fitted inhibition curve with a large enough effect in the signal ratio in the repeat runs, not every such curve was filed as active; the % refers to the signal ratio; note: potency is the fitted concentration of half-maximal effect)
# In short: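 Stimulus R5020 at 1 nM final; cells HEK293T PR-UAS-bla; medium with 2% charcoal-stripped FBS; compound exposure 16 hr at 37C, 5% CO2; detection by FRET beta-lactamase substrate, 2 hr, room temperature.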
# [11] = qHTS assay to identify small molecule agonists of the progesterone receptor (PR) signaling pathway - cell viability counter screen (AID 1346799; calls by dose curve; note: nearly all actives have a fitted effect of over 45% in size; note: potency is the fitted concentration of half-maximal effect)
# In short: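 Multiplexed viability read: CellTiter-Glo luminescence, 30 min RT, following LiveBLAzer FRET measurement on PR-UAS-bla HEK293T cells exposed to compounds 16 hr.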
# [12] = qHTS assay to identify small molecule antagonists of the TGF-beta/Smad signaling pathway - cell viability counter screen (AID 1346824); note: nearly all actives have a fitted effect of over 50% in size; note: potency is the fitted concentration of half-maximal effect
# In short: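 SBE-bla HEK 293T cells were plated overnight at 37 C, then given compounds in DMSO plus TGF-beta1 (added as 0.25 ng/mL solution) for 5 hr. After the bla read, CellTiter-Glo was added to the same wells and luminescence read after 30 min at room temperature.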
# [13] = qHTS assay to identify small molecule agonists of the TGF-beta/Smad signaling pathway - cell viability counter screen (AID 1346829); note: nearly all actives have a fitted effect of over 45% in size; note: potency is the fitted concentration of half-maximal effect
# In short: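 Compound-treated SBE-bla HEK 293T cells (5 hr, 37 C) were assessed for viability with CellTiter-Glo in parallel with the reporter read.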
# [14] = qHTS assay to identify small molecule agonists of the TGF-beta/Smad signaling pathway (AID 1346859; active = well fitted activation curve with a large enough effect in the signal ratio in the repeat runs, not every such curve was filed as active; the % refers to the signal ratio; note: series mostly up to about 77 µM)
# In short: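 Screening used HEK 293T SBE-bla cells at 4,000/well. Test agents: 5 hr, 37 C. Detection: FRET substrate, 2 hr RT, then excitation 405 nm with emissions at 460 and 530 nm.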
# [15] = molecular target: Thyrotropin-releasing hormone receptor (Homo sapiens) (UniProt P34981); experiment: qHTS assay to identify small molecule antagonists of the thyrotropin-releasing hormone receptor (TRHR) signaling pathway (AID 1346877; active = well fitted inhibition curve with a large enough effect in the repeat runs, not every such curve was filed as active; note: series mostly up to about 51 µM)
# Sequence of Thyrotropin-releasing hormone receptor (Homo sapiens) (P34981 whole entry, looked up): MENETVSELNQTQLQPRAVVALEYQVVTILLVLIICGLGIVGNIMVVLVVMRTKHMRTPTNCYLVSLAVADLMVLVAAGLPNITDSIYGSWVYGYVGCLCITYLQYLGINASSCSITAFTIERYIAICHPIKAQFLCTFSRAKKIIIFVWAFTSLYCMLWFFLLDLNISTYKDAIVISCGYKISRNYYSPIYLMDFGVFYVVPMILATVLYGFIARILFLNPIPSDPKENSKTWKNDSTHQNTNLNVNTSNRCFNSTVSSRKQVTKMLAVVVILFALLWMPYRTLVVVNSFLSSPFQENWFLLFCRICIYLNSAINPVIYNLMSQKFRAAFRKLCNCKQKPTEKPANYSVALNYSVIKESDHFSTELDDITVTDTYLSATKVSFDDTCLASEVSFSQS
# In short: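 Screening used HEK293 cells engineered with TRHR, with a brief 5 min room-temperature compound exposure preceding addition of TRH to 1 nM. The read-out was kinetic calcium-dye fluorescence, concentration-response from 15 doses in triplicate.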
# [16] = molecular target: Thyrotropin-releasing hormone receptor (Homo sapiens) (UniProt P34981); experiment: qHTS assay to identify small molecule agonists of the thyrotropin-releasing hormone receptor (TRHR) signaling pathway (AID 1346891; calls by dose curve; note: potency is the fitted concentration of half-maximal effect; for activation: series mostly up to about 58 µM)
# In short: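 Readout was intracellular calcium fluorescence in TRHR-Hek293 cells. Cells were incubated 18 h, dye-loaded 2 h at 37 °C, and treated with compound in agonist mode.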
# [17] = Human pregnane X receptor (PXR) small molecule agonists, qHTS cell viability counter screen (AID 1346977); note: nearly all actives have a fitted effect of over 50% in size; note: potency is the fitted concentration of half-maximal effect
# In short: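 In each well, the PXR reporter HepG2 line was checked for viability: CellTiter-Fluor reagent added 23hr post-dosing, fluorescence read after 1hr incubation at 37C.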
# [18] = qHTS assay to identify small molecule agonists of the androgen receptor (AR) signaling pathway in the presence of an antagonist - cell viability counter screen (AID 1259379); note: nearly all actives have a fitted effect of over 25% in size; note: potency is the fitted concentration of half-maximal effect
# In short: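 A CellTiter-Fluor read-out measured viability of MDA-kb2 reporter cells (MMTV promoter with AR and GR response elements). Treatment: nilutamide 3.0uM final with compounds at 15 concentrations, 16 hr, 37C, 0% CO2.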
# [19] = qHTS assay to identify small molecule agonists of the estrogen receptor beta (ER-beta) signaling pathway - cell viability counter screen (AID 1259380); note: nearly all actives have a fitted effect of over 30% in size; note: potency is the fitted concentration of half-maximal effect
# In short: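 Cells used were ER-beta-UAS-bla HEK293T in medium with 2% charcoal-stripped FBS. They were treated for 16 hr at 37C. Viability came from CellTiter-Glo luminescence.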
# [20] = qHTS assay to identify small molecule antagonists of the progesterone receptor (PR) signaling pathway - cell viability counter screen (AID 1346798); note: nearly all actives have a fitted effect of over 50% in size; note: potency is the fitted concentration of half-maximal effect
# In short: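 In the same plates used for the beta-lactamase readout, cell viability of compound- and R5020-treated PR-UAS-bla HEK293T cells (16 hr, 37C) was assessed by CellTiter-Glo luminescence.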
SMILES,outcome [1],Potency [2],Potency [3],Potency [4],Potency [5],Potency [6],Potency [7],Potency [8],Potency [9],Potency [10],Potency [11],Potency [12],Potency [13],outcome [14],Potency [15],Potency [16],Potency [17],Potency [18],Potency [19],Potency [20]
C=CC(=O)OCCCCCCOC(=O)C=C,inactive,54.5 µM (active),inactive,inactive,inactive,inactive,inactive,inactive,inactive,inactive,inactive,inactive,inactive,inactive,inactive,inactive,inactive,,,
Oc1c(Cl)cc(Cl)cc1Sc1cc(Cl)cc(Cl)c1O,inactive,27.8 µM (active) and 7.7 µM (active),,30.7 µM (active) and 54.5 µM (active),inactive,,inactive,,,21.7 µM (active) and 49.3 µM (active),,inactive,,inactive,,39.6 µM (active) and inactive,,,,
CCCCC(CC)COC(=O)CC(C(=O)OCC(CC)CCCC)S(=O)(=O)O (stereo not given),inactive,,,29.5 µM (active) and 27.3 µM (active),inactive,,,inactive,inactive,,29.5 µM (active),,inactive,inactive,inactive,inactive,70.8 µM (active) and 61.1 µM (active),inactive,26.3 µM (active) and 30.6 µM (active),
O=C(O)CCc1ccccc1,inactive,inactive,,inactive,,inactive,inactive,inactive,inactive,inactive,inactive,inactive,,inactive,inactive,inactive,inactive,inactive,inactive,inactive
Cc1cc(OCCOCC[N+](C)(C)Cc2ccccc2)ccc1C(C)(C)CC(C)(C)C,inactive,,inactive,21.6 µM (active) and 13.3 µM (active),inactive,,inactive,,inactive,,27.1 µM (active) and 13.3 µM (active),43.4 µM (active) and 23.9 µM (active),43.4 µM (active) and 23.9 µM (active),inactive,inactive,inactive,54.2 µM (active),54.2 µM (active) and 29.8 µM (active),27.1 µM (active) and 13.3 µM (active),54.2 µM (active) and 26.6 µM (active)
O=C1Nc2ccccc2C1(c1ccc(O)cc1)c1ccc(O)cc1,inactive,27.3 µM (active) and 18.8 µM (active),,inactive,inactive,inactive,inactive,1.37 µM (active) and 944 nM (active),inactive,54.5 µM (active),,inactive,inactive,inactive,,,inactive,,inactive,
CCCCCCC(O)CCCCCCCCCCC(=O)O (stereo not given),inactive,inactive,,inactive and 30.6 µM (active),,,inactive,inactive,inactive,,48.7 µM (active) and 15.4 µM (active),inactive,inactive,,inactive,inactive,inactive,inactive,inactive and 48.6 µM (active),
